Hits are enriched below; roughly 2.6% of the tested compounds scored in any of these assays.
Bim-Mcl-1: inhibitors of Bim-Mcl-1 interaction, human | Q07820 | Bead-based flow cytometry, Bim peptide-Mcl-1 binding | inhibition, % at 10 µM | actives 0.1% (n = 190,000); in the data active means inhibition above about 40%;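 further: 0% = no compound tracer wells and 100% = peptide blocker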
14-3-3 Bad PPI: disrupts binding of bovine 14-3-3 zeta to phospho-Bad peptide; AID 781; actives 0.71% (n = 220,000); TR-FRET 14-3-3zeta/Dy647-pBad peptide displacement, 1 h; P63103; inhibition, % at 21.7 µM;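 active means inhibition above about 70%, limit read from the data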;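 further: 0% = full 14-3-3 plus peptide FRET controls and 100% = background without 14-3-3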
MCL1 BIM primary: disrupts human MCL1 binding to BIM-BH3 peptide; GST-MCL1 / FITC-Bim-BH3 fluorescence polarization; inhibition, % at 10.9 µM; actives 0.68% (n = 320,000);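 active means inhibition above the mean inhibition of all tested compounds plus 3 SD, set per campaign, cut at about 40% in these data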;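 further: 0% = DMSO wells and 100% = unlabeled Bim-BH3 peptide control; higher means more loss of mP so more displacement of Bim peptide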
eIF4E 4G PPI: eIF4E/eIF4G interaction inhibition in translation initiation; AID 782; P63073+Q04637; inhibition, % at 21.7 µM; actives 0.37% (n = 220,000); TR-FRET eIF4E-eIF4GI(517-606) binding, 2 h;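 active means inhibition above about 30%, limit read from the data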;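 further: 0% = full FRET control wells and 100% = background wells lacking eIF4GI fragment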
Mcl1 Bid PPI: disrupts binding of human Mcl-1 to Bid peptide | TR-FRET Mcl-1/Bid-Dy647 peptide binding, 1536-well | inhibition, % at 21.7 µM | actives 0.97% (n = 220,000);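 active means compounds that cut the binding signal by more than half at the single screening dose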;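 further: His-tagged Mcl-1 with europium anti-His antibody binding Bid BH3 peptide; 0% = Mcl-1 plus peptide wells and 100% = peptide-only wells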
Mcl1 Noxa PPI: Mcl-1/Noxa interaction inhibition; TR-FRET Mcl-1/Noxa peptide binding, 2 h; inhibition, % at 21.7 µM; actives 1.5% (n = 220,000);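 active means compounds that cut the protein-peptide binding signal by more than 50% relative to plate controls in a single-dose test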;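 further: His-tagged Mcl-1 with rhodamine Noxa BH3 peptide and terbium anti-His antibody; 0% = Mcl-1 plus Noxa peptide wells and 100% = peptide-only wells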
* hit, by the source's call; · = not tested or not shown; [ ] = another dose, or the depositor's remark.

SMILES | Bim-Mcl-1 | 14-3-3 Bad PPI | MCL1 BIM primary | eIF4E 4G PPI | Mcl1 Bid PPI | Mcl1 Noxa PPI
COc1cccc(/C=N/NC(=O)C(=O)N/N=C/c2cccc(OC)c2O)c1O | 3 | 38 | · | -12 | -71 | 59*
Cc1cc(=O)n(CC(C)C)c(O)c1C#N | -1 | 75* | 5 | -2 | -10 | 38
Cc1ccc(S(=O)(=O)Nc2ccccc2C(=O)N2CCN(C)CC2)cc1 | · | · | 3 | · | · | ·
Oc1ccc(Br)cc1-c1cc(-c2ccco2)[nH]n1 | -3 | 2 | -10 | 4 | 2 | 64*
CCc1nc(Nc2ccccc2)c2oc3ccccc3c2n1 | -6 | 40 | 10 | -15 | 39 | 32
O=C(Nc1ccc(N2CCCC2)cc1)c1ccc(Br)o1 | 3 | 22 | 6 | 18 | -10 | 94*
CCN(CC)c1ccc(NC(=O)c2cccc(C)c2OC)c(C)c1 | 2 | 11 | -5 | 0 | -21 | 62*
CCOC(=O)C1=C(c2ccccc2)NC(N)=NC1c1ccc(OCc2ccc(C(=O)OC)cc2)cc1 (configuration not stated) | · | 90* | 2 | 28 | -4 | 6
O=C(/C=C/c1ccco1)NC(=S)Nc1cc(-c2nc3ccccc3s2)ccc1Cl | -4 | 26 | -2 | 10 | 63* | 64*
c1ccc2[nH]c(CN3CCOCC3)nc2c1 | 0 | 2 | 0 | -1 | 98* | 12
O=C(CSc1ccc(-c2ccco2)nn1)c1cccc([N+](=O)[O-])c1 | -1 | -8 | 66* | 0 | -45 | 33
COc1ccccc1C(=O)C1CCCN(C(=O)c2snnc2C)C1 (configuration not stated) | 13 | -1 | 6 | 1 | -17 | 10
COc1ccc(NC(=O)CSc2nnnn2-c2ccccc2OC)c(OC)c1 | · | · | -7 | · | · | ·
O=c1nc2s/c(=C\c3ccc(-c4ccccc4[N+](=O)[O-])o3)c(=O)n2nc1-c1ccccc1 | 3 | -12 | · | 8 | -36 | 96*
CC(C)Oc1ccc(C(=O)N/N=C/c2ccc(-c3ccc(S(=O)(=O)Nc4ncccn4)cc3)o2)cc1 | -1 | 1 | 13 | -7 | -34 | 67*
COc1cc(/C=N/NC(=O)c2cccnc2)ccc1OC(=O)c1ccc([N+](=O)[O-])cc1 | 1 | 19 | -1 | -8 | 34 | 58*
Cc1ccc(-c2csc(NC(=O)c3ccno3)n2)cc1 | -1 | -16 | 18 | -4 | 16 | 56*
COCCN1C(=O)C(=O)/C(=C(/O)c2ccc(S(=O)(=O)N3CCOCC3)cc2)C1c1cccc([N+](=O)[O-])c1 (configuration not stated) | · | · | 0 | · | · | ·
Cc1cc(C(F)F)n2nc(C(=O)Nc3sc4c(c3C(N)=O)CCC4)nc2n1 | -12 | 0 | 30 | 6 | -87 | 74*
CCc1cc(C(=O)N(C)CC(=O)Nc2c(Cl)cccc2Cl)sc1C | · | · | 7 | · | · | ·
O=C1c2ccccc2C(=O)c2c1ccc(C(=O)N1CCCCC1)c2NCCO | -1 | -31 | -3 | 1 | -31 | 23
Cc1cc(C)cc(NS(=O)(=O)c2ccc3[nH]cc(C(=O)N4CCc5ccccc54)c(=O)c3c2)c1 | 0 | 11 | 7 | 7 | -17 | 17
CCOC(=O)N1CCN(C(=O)COC(=O)C2CCN(S(=O)(=O)c3c(Cl)cccc3Cl)CC2)CC1 | · | · | -16 | · | · | ·
CC1CCCCN1C(=O)/C(=C\c1ccccc1)c1ccccc1 (configuration not stated) | 1 | 54 | 2 | 2 | 3 | 8
CCn1nc(C)c(NC(=O)c2cnn3c(C(F)F)cc(-c4ccccc4)nc23)c1C | 0 | -17 | 4 | -2 | -2 | -5
SMILES | Bim-Mcl-1 | 14-3-3 Bad PPI | MCL1 BIM primary | eIF4E 4G PPI | Mcl1 Bid PPI | Mcl1 Noxa PPI
CCNc1ccc2c(Cl)cc(=O)oc2c1 | -1 | 3 | -8 | 6 | 97* | 1
CCCCC(=O)NC(=S)Nc1c(C)cc(Br)cc1C | -8 | -2 | 9 | 4 | 12 | 22
COc1ccc(OCCOCCN2CCc3ccccc3C2)cc1 | 4 | 46 | -1 | 3 | 62* | 15
COc1ccc(NC(=O)CSc2nc(O)cc(=O)[nH]2)c(OC)c1 | · | -4 | 12 | 96* | -52 | 22
CC(CN1CCCCC1)NC(=O)c1cccs1 (configuration not stated) | · | · | 1 | · | · | ·
CCOC(=O)c1c(NC(=O)C2CC2)sc2c1CC(C)(C)OC2 | · | 91* | 4 | -10 | 14 | 18
CC(C)C(NC(=O)c1c(F)cccc1F)C(=O)NCCc1ccc(S(N)(=O)=O)cc1 (configuration not stated) | · | · | 12 | · | · | ·
Cc1ccc(NC(=O)CN2C(=O)S/C(=C/c3ccc(O)c([N+](=O)[O-])c3)C2=O)cc1C | -3 | 83* | · | 45* | 21 | 73*
Cc1cc(OCC(=O)O)c2cccc(C)c2n1 | 0 | 77* | -6 | 10 | 31 | 17
CN(C)CCCNC(NC(=O)/C=C/c1ccccc1)C(Cl)(Cl)Cl (configuration not stated) | · | 1 | 4 | 3 | -22 | 16
CCCN1CCC(NC(=S)Nc2ccc(C(=O)OCC)cc2)CC1 | -5 | -6 | 5 | 0 | 84* | 0
C/C(=N\NC(=O)c1cccnc1)c1ccc(OC2OCCOC2Oc2ccc(/C(C)=N/NC(=O)c3cccnc3)cc2)cc1 (configuration not stated) | -3 | 87* | 3 | 15 | -22 | -46
Cc1cccc(N(CC(=O)Nc2c(C)n(C)n(-c3ccccc3)c2=O)S(C)(=O)=O)c1 | -2 | -5 | 2 | -18 | 99* | 4
Cc1nn(C)c(C)c1NC(=O)CSc1nc(Cc2ccccc2)nc2c1cnn2-c1ccccc1 | · | · | 7 | · | · | ·
O=C(COC(=O)CNC(=O)c1ccc(Cl)c([N+](=O)[O-])c1)NC(=O)CN1CCCC1=O | · | · | -16 | · | · | ·
CC(=O)c1ccc(NC(=S)NN2C(C)CCCC2C)cc1 (configuration not stated) | 0 | -5 | 7 | -2 | 6 | 9
CNc1ccc(/C=C(\C#N)c2ccccn2)cc1[N+](=O)[O-] | -1 | 44 | 40* | -3 | 39 | 64*
O=C(CSc1ncnc2c1oc1ccccc12)N1CCN(c2ccccc2)CC1 | · | · | 2 | · | · | ·
COc1ccc(Br)cc1CN1CCCC(C(=O)N2CCCCC2)C1 (configuration not stated) | 0 | 73* | -3 | -9 | 43 | -3
CC(=O)N1N=C(c2cccc([N+](=O)[O-])c2)OC1(C)CC(=O)Nc1ccccc1 (configuration not stated) | -3 | 81*[fluorescence artefact?] | 0 | 24 | 7 | 6
COc1ccccc1C(=O)Nc1ccc2c(c1)nc(CN1CCCCC1)n2C | 2 | 8 | 8 | 3 | -7 | 31
Cc1ccc(Nc2nnc(SC/C(O)=C(\C#N)c3nc4ccccc4[nH]3)s2)c(C)c1 | -1 | -6 | 1 | -8 | -15 | 70*
CSc1cccc(NC(=O)CNC(=O)C2CCCCC2)c1 | · | · | -1 | · | · | ·

Source: PubChem BioAssay (several laboratories)
